Results: the supplement of paper PMC12636033
± gives the standard deviation of the averaged measurements. Over roughly 33,000 sequences, “E-score (rank enrichment, -0.5 to 0.5)” has its median near -0.0075; the highest 2% begin near 0.23. For the sample, the highest values were picked, then their nearest neighbours and some sequences at random.

Tested on: WT Max(13-93) synthetic (M65Nle)
Test: PBM 8-mer E-score (E-score (rank enrichment, -0.5 to 0.5)); higher = stronger preferential binding
Method: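 Protein binding microarray (universal PBM chip covering all 10-mers in fixed probe flanks) with chemically synthesized human Max(13-93) bHLH-LZ analogs (not full-length Max) bearing noncanonical residues (hArg, Tha, Aib, Nle at 65) and aromatic Cys staples. Read-out per 8-mer (and its reverse complement): E-score (rank-based enrichment, -0.5 to 0.5) and Z-score of median probe intensity.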

GCCAATCA and TAATCGAA are within error of each other in “PBM 8-mer E-score” value: 0.0501 ± 0.062 for the first, 0.0693 ± 0.0042 for the second.

First: CCGAAAGA
Second: CCCGGGCA
The “PBM 8-mer E-score” value of the first is higher: -0.0212 ± 0.033 for the first, -0.273 ± 0.045 for the second.

AGGGAGTC and CATCGGAA are within error of each other in “PBM 8-mer E-score” value: -0.0877 ± 0.012 for the first, -0.106 ± 0.077 for the second.

Compared with AAGTTGGG, ATGCACGA is higher in “PBM 8-mer E-score” value: -0.0303 ± 0.066 for the first, 0.172 ± 0.088 for the second.

First: CTGCACGC
Second: ATGCACAG
The “PBM 8-mer E-score” value of the first is higher: 0.167 ± 0.037 for the first, 0.108 ± 0.0019 for the second.

ATGCACGC and ATGCACAC are within error of each other in “PBM 8-mer E-score” value: 0.26 ± 0.026 for the first, 0.239 ± 0.079 for the second.

Going from ATGCACAA to ACCTAGCT, the “PBM 8-mer E-score” value falls from 0.14 ± 0.051 to -0.036 ± 0.038.

First: ACAATCAC
Second: GCAATCAC
The “PBM 8-mer E-score” value of the first is higher: 0.28 ± 0.016 for the first, 0.0355 ± 0.036 for the second.

CCAATCAC and AACCAAGA are within error of each other in “PBM 8-mer E-score” value: 0.158 ± 0.025 for the first, 0.113 ± 0.036 for the second.

First: AGGGGGGG
Second: TCAAATCA
The “PBM 8-mer E-score” value of the first is lower: -0.162 ± 0.1 for the first, 0.0295 ± 0.016 for the second.

TACAACAA and CACAACAA are within error of each other in “PBM 8-mer E-score” value: 0.245 ± 0.075 for the first, 0.17 ± 0.053 for the second.

Going from CACAACAC to GACAACAC, the “PBM 8-mer E-score” value falls from 0.162 ± 0.014 to 0.025 ± 0.0086.

AACAACAC and AACAACAA are within error of each other in “PBM 8-mer E-score” value: 0.248 ± 0.025 for the first, 0.222 ± 0.06 for the second.

Going from AGCCGCTC to AGGCACAC, the “PBM 8-mer E-score” value rises from -0.0773 ± 0.005 to -0.00413 ± 0.014.

TATTAGCA and CCCCTCCA are within error of each other in “PBM 8-mer E-score” value: 0.103 ± 0.035 for the first, 0.186 ± 0.16 for the second.

AGTAACAT and CTATAATA are within error of each other in “PBM 8-mer E-score” value: 0.165 ± 0.019 for the first, 0.125 ± 0.03 for the second.

ATAATACG and ATAATATG are within error of each other in “PBM 8-mer E-score” value: 0.179 ± 0.092 for the first, 0.2169 ± 0.00097 for the second.

ATAATACA and GCATAATA are within error of each other in “PBM 8-mer E-score” value: 0.265 ± 0.036 for the first, 0.195 ± 0.12 for the second.

ATATAATA and ATAATATA are within error of each other in “PBM 8-mer E-score” value: 0.256 ± 0.035 for the first, 0.262 ± 0.069 for the second.

ATAATACC and CTAATATA are the same in “PBM 8-mer E-score” value: 0.203 ± 0.026 for the first, 0.203 ± 0.012 for the second.

Compared with ACATAATC, ACATAATA is higher in “PBM 8-mer E-score” value: 0.111 ± 0.029 for the first, 0.288 ± 0.01 for the second.

Going from GTATAATA to AGCACAAT, the “PBM 8-mer E-score” value falls from 0.194 ± 0.011 to 0.0982 ± 0.029.

Compared with ATCGGCCA, AAGATGAA is higher in “PBM 8-mer E-score” value: -0.199 ± 0.054 for the first, 0.0673 ± 0.0063 for the second.

AGTTCCTA and CATTCCGA are within error of each other in “PBM 8-mer E-score” value: -0.0137 ± 0.1 for the first, 0.0189 ± 0.04 for the second.

Going from CGCTCCAG to ATACTCCC, the “PBM 8-mer E-score” value rises from -0.224 ± 0.12 to 0.0233 ± 0.061.

AGCGATAA and AAACCAGC are within error of each other in “PBM 8-mer E-score” value: -0.115 ± 0.023 for the first, -0.182 ± 0.12 for the second.

First: CTGAAGGA
Second: AACAAATA
The “PBM 8-mer E-score” value of the first is lower: -0.0478 ± 0.038 for the first, 0.235 ± 0.039 for the second.

Going from TACAAATA to AACAAAAT, the “PBM 8-mer E-score” value rises from 0.154 ± 0.042 to 0.301 ± 0.016.

AACAAAAA and AACAAGTA are within error of each other in “PBM 8-mer E-score” value: 0.113 ± 0.021 for the first, 0.0942 ± 0.0044 for the second.

Compared with AACAAGAT, AATCTACG is lower in “PBM 8-mer E-score” value: 0.11 ± 0.095 for the first, -0.0669 ± 0.058 for the second.

Going from AAAGTACG to CAGCACCA, the “PBM 8-mer E-score” value falls from 0.0681 ± 0.065 to -0.0907 ± 0.0017.

First: CCATTAGA
Second: ATAGAAAA
The “PBM 8-mer E-score” value of the first is lower: -0.222 ± 0.029 for the first, 0.134 ± 0.016 for the second.

CATTAATA and AATTAAGC are within error of each other in “PBM 8-mer E-score” value: 0.119 ± 0.11 for the first, 0.0692 ± 0.079 for the second.

GATTAAGA and AATTAAAT are within error of each other in “PBM 8-mer E-score” value: 0.182 ± 0.054 for the first, 0.253 ± 0.024 for the second.

First: ATTTAATA
Second: TATTAATA
The “PBM 8-mer E-score” value of the first is higher: 0.23 ± 0.013 for the first, 0.19 ± 0.021 for the second.

AATTAAGA and AATTAAAG are within error of each other in “PBM 8-mer E-score” value: 0.241 ± 0.057 for the first, 0.184 ± 0.068 for the second.

GATTAATA and AATTAATA are within error of each other in “PBM 8-mer E-score” value: 0.266 ± 0.022 for the first, 0.243 ± 0.094 for the second.

ACTTAATA and AATTAAAC are within error of each other in “PBM 8-mer E-score” value: 0.21 ± 0.015 for the first, 0.218 ± 0.018 for the second.

AGCAGAAG and ATCGCTCC are within error of each other in “PBM 8-mer E-score” value: -0.0139 ± 0.09 for the first, -0.0658 ± 0.15 for the second.

Compared with ACGTAACC, CTTACCGC is lower in “PBM 8-mer E-score” value: 0.109 ± 0.1 for the first, -0.13 ± 0.11 for the second.

CTGATCCC and AGTGCCTG are within error of each other in “PBM 8-mer E-score” value: -0.00057 ± 0.1 for the first, -0.101 ± 0.011 for the second.

Compared with CTCAAGAG, AATTAGTC is higher in “PBM 8-mer E-score” value: -0.266 ± 0.032 for the first, -0.027 ± 0.071 for the second.

AATTAATT and AATTAATG are within error of each other in “PBM 8-mer E-score” value: 0.262 ± 0.088 for the first, 0.166 ± 0.16 for the second.

CATTAGTA and AATTAATC are within error of each other in “PBM 8-mer E-score” value: 0.0683 ± 0.015 for the first, 0.0672 ± 0.11 for the second.

Compared with AATTAGTA, CGGGCTCA is lower in “PBM 8-mer E-score” value: 0.249 ± 0.075 for the first, -0.237 ± 0.039 for the second.

Going from AAACAAAA to AAAACAAC, the “PBM 8-mer E-score” value falls from 0.284 ± 0.023 to -0.0511 ± 0.034.

First: CAACAACA
Second: TAACAAAA
The “PBM 8-mer E-score” value of the first is higher: 0.237 ± 0.027 for the first, 0.166 ± 0.0052 for the second.

GAACAACA and AAACAAAC are within error of each other in “PBM 8-mer E-score” value: 0.0194 ± 0.12 for the first, 0.0359 ± 0.011 for the second.

Going from AAACAAAT to AAACAAAG, the “PBM 8-mer E-score” value falls from 0.275 ± 0.05 to 0.114 ± 0.032.

AAAACAAG and AAACAAGT are within error of each other in “PBM 8-mer E-score” value: 0.122 ± 0.18 for the first, 0.0146 ± 0.12 for the second.

CAACAAGA and AAAACAAT are within error of each other in “PBM 8-mer E-score” value: 0.0122 ± 0.26 for the first, 0.259 ± 0.0082 for the second.

CTATCTGC and CACTACAG are within error of each other in “PBM 8-mer E-score” value: -0.0743 ± 0.063 for the first, -0.123 ± 0.011 for the second.

GTTAGAGA and AAGGCGAT are within error of each other in “PBM 8-mer E-score” value: -0.0703 ± 0.011 for the first, 0.0502 ± 0.11 for the second.

ATTAAAGC and AAGGTTGA are within error of each other in “PBM 8-mer E-score” value: 0.133 ± 0.061 for the first, 0.14 ± 0.0094 for the second.

CCGCTTAG was tested, and the “PBM 8-mer E-score” value was -0.158 ± 0.088.
